From PubChem BioAssay
MRP resist rev: reversal of MRP1-mediated doxorubicin resistance, primary screen, H69AR cells, doxorubicin co-treatment. 85,000 compounds, 0.04% hits. AID 602, 2007. differential viability (reversal), % at 10 µM. H69AR cells + 2 uM doxorubicin, CellTiter-Glo, 72 h;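 active means viability drop by adding the cancer drug above about 55%, with treated viability meeting a 40% cutoff, limit read from the data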;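 further: viability without doxorubicin minus viability with 2 µM doxorubicin for each compound; larger differential means the compound sensitizes cells more to doxorubicin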
MRP-1 activ: H69AR viability gain despite doxorubicin, primary screen, MRP-1 activator project, H69AR cells, CellTiter-Glo | 140,000 compounds, 0.61% hits | viability rescue | AID 799, 2007 | viability increase, % at 10 µM;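 active means viability gain under doxorubicin at or above a set limit, the compound median plus 3 SD, cut at about 4.7% in these data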;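 further: MRP-1 overexpressing cells given doxorubicin 25 µM after compound pretreatment; 18-22 h compound pretreatment then 72 h with doxorubicin before readout; 0% = doxorubicin-only wells and 100% = vehicle-treated cells without doxorubicin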
Starred values were filed as active, the others as inactive; nt = no result shown. Compounds with a hit are over-represented: about 0.65% of the library has one in this group of screens.

SMILES	MRP resist rev	MRP-1 activ
N#Cc1nc(COc2ccc(Cl)cc2Cl)oc1N1CCOCC1	27	-1
CCOP(=O)(OCC)C(NC(=O)Nc1cccc(Cl)c1)C(N)=O (stereo not given)	nt	1
O=C(CCNC(=O)Cn1ccc2ccccc2c1=O)NCCc1ccccc1Cl	nt	5.1*
O=[N+]([O-])c1cccc(-c2n[nH]c(=S)n2Cc2ccccc2)c1	nt	-3
CCOc1ccc(C2c3cc(OC)c(OC)cc3CC(=O)N2c2ccc(OC)cc2)cc1 (stereo not given)	nt	-4
COc1ccc(OC)c2[nH]c(=O)c(CCNC(=O)c3ccc(Br)o3)cc12	-4	4.7*
Nc1ccc(CC2SC(=O)NC2=O)cc1 (stereo not given)	13	9.4*
C=CCc1c(C)nc(-c2ccccc2)nc1Nc1ccc(O)cc1	nt	-4
CNc1sc(C(=O)c2ccc(F)cc2)c(N)c1-c1nc2ccccc2s1	2	3
Cc1nc(CC(=O)N2CCN(c3cccc(C)c3C)CC2)cs1	3	-1
O=C1/C(=C/c2cccnc2)SC(=S)N1c1ccccc1	nt	2
COc1ccc(N2CCN(c3oc(COc4ccc(Cl)cc4Cl)nc3C#N)CC2)cc1	21	2
O=C(NN=C1c2ccccc2-c2ccccc21)c1cccc(Br)c1	nt	-5
CNC(=O)CN(c1ccc(C(C)C)cc1)S(C)(=O)=O	13	-2
Cc1cc2cc(CN(Cc3cccs3)S(=O)(=O)c3ccc4c(c3)OCCO4)c(=O)[nH]c2cc1C	nt	-1
COc1ccc(-c2nc(C#N)c(N3CCc4ccccc4C3)o2)cc1OC	-4	0
Cc1cccc2cc(CN(Cc3cccs3)S(=O)(=O)c3ccc4c(c3)OCCO4)c(=O)[nH]c12	nt	9.3*
Cc1ccc(CC2S/C(=C(/C#N)C(=O)NCc3ccco3)N(c3ccccc3)C2=O)cc1 (stereo not given)	-33	6.6*
N#Cc1c(-c2ccco2)nc(SCC(=O)Nc2cccc(Cl)c2)[nH]c1=O	8	5.5*
CCOC(=O)N1CCC(Nc2c(OCC)c(=O)c2=O)CC1	6	0
O=C(Nc1nnc(-c2cccs2)o1)c1cc(-c2ccccc2)nc2ccccc12	nt	-3
CC(=O)NC1=NN(c2ccccc2)C(=O)C1	nt	-2
O=C(CSc1ncn[nH]1)NCCOc1ccccc1	-12	0
COc1ccccc1OCc1ccc(C(=O)N2N=C(C(F)F)CC2(O)C(F)F)o1 (stereo not given)	nt	1
Cc1ccc(S(=O)(=O)Nc2nc3ccccc3nc2NCc2ccc3c(c2)OCO3)cc1C	nt	5.9*
SMILES	MRP resist rev	MRP-1 activ
Cc1ccc(C(c2nnnn2CS(=O)(=O)c2ccc(C)cc2)N2CCN(c3ncccn3)CC2)cc1 (stereo not given)	-8	11*
N#C/C(C(=O)NCc1ccco1)=C1/SC(Cc2ccc(Cl)cc2)C(=O)N1c1ccccc1 (stereo not given)	44	-1
Cc1ccc(N=Cc2c(O)n(-c3nccs3)c(=O)c3ccccc23)cc1	nt	3
Cc1cc2nc(/N=C(\N)NC(=O)N3c4ccccc4Sc4ccccc43)nc(C)c2cc1C	nt	12*
CCOC(=O)c1cc(-c2ccccc2)sc1NC(=O)C(C)Sc1nnc(C)s1 (stereo not given)	nt	9.2*
N#CC1=C(N)Oc2ccc3ccc(O)cc3c2C1c1ccsc1 (stereo not given)	nt	-4
COCc1cc(C)nc(OCC(=O)N/N=C/c2ccc(-c3cccc([N+](=O)[O-])c3)o2)c1C#N	nt	-1
Cc1onc(-c2c(Cl)cccc2Cl)c1C(=O)N1CCc2ccccc2C1	13	-3
O=C(CSc1nnc(COc2ccc(Cl)cc2)o1)N1c2ccccc2CCc2ccccc21	-54	0
CC(=O)NC(CC(=O)NC12CC3CC(CC(C3)C1)C2)c1ccccc1 (stereo not given)	nt	-3
O=C1CCCC(O)=C1N=Nc1ccc2c(c1)OCO2	nt	7.7*
CCCn1c(SCC(=O)NCCc2ccccc2)nnc1-c1ccco1	5	-1
O=C(CCc1ccc(S(=O)(=O)N2CCOCC2)cc1)Nc1nc(COc2ccccc2)cs1	nt	0
COc1ccc(CNc2nc(NCc3ccc(OC)cc3)n(C(=O)c3ccccc3[N+](=O)[O-])n2)cc1	nt	5.4*
O=C(NC(=S)Nc1ccccc1N1CCOCC1)c1ccco1	nt	-1
COCCCNC(=O)C1CCCN(S(=O)(=O)c2ccc(C)cc2)C1 (stereo not given)	19	-2
c1coc(C2Nc3cccc4cccc(c34)N2)c1	-18	6.0*
O=C(O)CCCC(=O)Nc1cccc2cccnc12	nt	-1
O=C(CSc1ncn[nH]1)NCCC(c1ccccc1)c1ccccc1	3	9.8*
Cc1cc(C(=O)CN2C(=O)NC3(CCCc4sccc43)C2=O)c(C)n1-c1ccccc1 (stereo not given)	nt	4.8*
O=C(c1ccccc1)N1CCN(C(=S)NCc2ccc3c(c2)OCO3)CC1	nt	-1
CCSc1nc2ccc(N3C(=O)C4C5C=CC(C5)C4C3=O)cc2s1 (stereo not given)	nt	-2
CCCSc1nnc(NC(=O)c2nc(SC)ncc2Cl)s1	3	1
COc1ccc(N(CCCN2C(=O)c3cccc4cccc(c34)C2=O)C(=O)c2cccs2)cc1	nt	-2
O=C(COc1ccc(Cl)cc1)N1CCN(S(=O)(=O)c2ccccc2)CC1	-9	5.1*
